These results are taken from PubChem BioAssay (NCI).

Common to all, as to assay: NCI-60 one-dose screen, 48 h (100 = growth as untreated, 0 = no growth, -100 = all killed)
Common to all, as to settings: 10 µM unless noted

In experiment [1] the test system is RPMI-8226 leukemia.
In experiment [2] the test system is OVCAR-8 ovarian.
For experiment [3], the system named is OVCAR-5 ovarian.
Experiment [4] concerns OVCAR-4 ovarian.
Experiment [5] deals with SK-OV-3 ovarian.
Experiment [6] relates to IGROV1 ovarian.
For experiment [7], the system named is OVCAR-3 ovarian.
For experiment [8], the system named is HS 578T breast.
Experiment [9] has as its system NCI/ADR-RES ovarian.
Experiment [10] relates to T-47D breast.
Experiment [11] has as its system MDA-MB-435 melanoma.
In experiment [12] the test system is SW-620 colon.
Experiment [13] has as its system MCF7 breast.
In experiment [14] the test system is HCT-116 colon.
Experiment [15] has as its system HCC-2998 colon.
In experiment [16] the test system is KM12 colon.
Experiment [17] deals with BT-549 breast.

“And” between values parts separate entries of the source, which are not always exact repeats. Equal entries are not always repeated. About 83,000 compounds went through this panel and 20% of them were active in at least one assay; those are over-represented in the sample as a whole.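 Cell lines were cultured in 96-well plates, exposed to a single compound concentration, and assessed for percent growth 48 hours later.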 Where a structure was tested more than once in an assay, its records may differ in their call. The source made the active and inactive calls. The calls were made as follows: active = growth percent below 10; inactive = the rest.

For the compound `CCNC(=O)Nc1ccc(-c2nc3c(c(N4CCOC[C@@H]4C)n2)CCN(C2COC2)C3)cc1`, the growth in experiment [1] was 23.3% (inactive) and 6.21% (active); in [2] it was 48% (inactive) and 0.436% (active); in [3], 46.7% (inactive) and 23.1% (inactive); in experiment [4], 23.1% (inactive) and -13% (active); in [5], 13.9% (inactive) and -35% (active); in experiment [6], 15.2% (inactive) and -12.9% (active). Also, the growth was 40.4% (inactive) and 16% (inactive) in experiment [7]; 1.21% (active) in [8]; 90.4% (inactive) and 12.4% (inactive) in experiment [9]; -12.4% (active) and -25.3% (active) in experiment [10]; 32.9% (inactive) and 0.798% (active) in experiment [11]; 62.2% (inactive) and 14% (inactive) in experiment [12]. Also, the growth was 15.6% (inactive) and 11.8% (inactive) in experiment [13]; 58.9% (inactive) and 28.5% (inactive) in [14]; 50% (inactive) in experiment [15]; 47.5% (inactive) and 17.1% (inactive) in [16].
On to `N#C/C(=C/c1c(O)ccc2ccccc12)C(N)=O`, for which the growth in [1] was 88.2% (inactive); in [2], 105% (inactive); in experiment [3] it was 105% (inactive); in [4], 92% (inactive); in [5], 92.6% (inactive); in experiment [6], 93.4% (inactive). Besides, the growth in experiment [7] is 90.1% (inactive); in [8], 113% (inactive); in [9], 94.6% (inactive); in [10], 87.5% (inactive); in experiment [11], 104% (inactive); in [12] it was 94.6% (inactive). Also, the growth is 95.1% (inactive) in [13], 101% (inactive) in [14] and 93.8% (inactive) in experiment [16].
Turning to `CC1(C)C2CCC1(CS(=O)(=O)O)C(=O)C2` (centres undefined), the growth was 95.1% (inactive) in experiment [4] and 112% (inactive) in [8].
As for `CC(O)Cn1cnc2c1c(=O)n(C)c(=O)n2C` (centres undefined), the growth in [2] was 97.6% (inactive); in experiment [3] it was 125% (inactive); in experiment [4], 96.5% (inactive); in experiment [6], 90.6% (inactive); in experiment [7], 108% (inactive); in [9] it was 112% (inactive). Besides, the growth was 85.8% (inactive) in experiment [10]; 83.5% (inactive) in [17]; 109% (inactive) in [11]; 113% (inactive) in experiment [12]; 92.8% (inactive) in experiment [13]; 102% (inactive) in [14]. The growth in experiment [15] was 106% (inactive); in experiment [16], 104% (inactive).
`N#Cc1c(N)oc(-c2cccc([N+](=O)[O-])c2)c1C#N`: in experiment [13], the growth is 12.3% [100 µM] (inactive) and -50% [100 µM] (active).
For `OC1CCC(Oc2cccc3cnc(Nc4ccc5nc[nH]c5c4)nc23)CC1` (centres undefined), the growth in experiment [1] is -16.7% (active) and 55% (inactive); in [2], 5.91% (active) and 52.6% (inactive); in [3] it was 24.2% (inactive) and 41.7% (inactive); in experiment [4], 15.7% (inactive) and 73.9% (inactive); in experiment [5], 8.38% (active) and 57.4% (inactive); in experiment [6], 19.1% (inactive) and 52.3% (inactive). For the same compound, the growth in [7] was 5.57% (active) and 53.7% (inactive); in experiment [8], -7.28% (active) and 15.8% (inactive); in experiment [9], 9.41% (active) and 83.2% (inactive); in [10] it was -7.14% (active) and 43.9% (inactive); in [11], 12.3% (inactive) and 58.4% (inactive); in experiment [12], 5.88% (active) and 32.4% (inactive). Also, the growth in experiment [13] is 5.53% (active) and 17.9% (inactive); in experiment [14], -6.99% (active) and 2.03% (active); in [15], 8.35% (active) and 61.4% (inactive); in [16], 1.29% (active) and 15.7% (inactive).
Regarding `C=C(CCC(C(=O)O)C1CCC2(C)C3=C(CCC12C)C1(C)CCC(O)C(C)(C)C1CC3)C(C)C` (centres undefined), the growth in experiment [13] was -52.5% [100 µM] (active) and -56.2% [100 µM] (active).
For the compound `NC(=S)N/N=C(\c1ccc(Br)cc1)C1CC1`, the growth in experiment [2] is 83% (inactive); in experiment [3], 110% (inactive) and 97.1% (inactive); in experiment [4], 74.4% (inactive); in experiment [5], 105% (inactive) and 97% (inactive); in experiment [6], 18.1% (inactive) and 42.3% (inactive); in experiment [7], 38.3% (inactive) and 37.1% (inactive). Further, the growth is 96.1% (inactive) and 98% (inactive) in experiment [8]; 74.2% (inactive) and 57.5% (inactive) in experiment [9]; 70.1% (inactive) and 36.2% (inactive) in experiment [10]; 99.6% (inactive) and 106% (inactive) in [17]; 92% (inactive) and 91.9% (inactive) in experiment [11]; 79.7% (inactive) and 71.1% (inactive) in experiment [12]. For the same compound, the growth is 7.26% (active) and 2.42% (active) in experiment [14]; 97.2% (inactive) and 93.9% (inactive) in [15]; 101% (inactive) and 108% (inactive) in experiment [16].
As for `CC(C)=CCc1cc(C2COc3cc4c(c(O)c3C2=O)C=CC(C)(C)O4)c(O)cc1O` (centres undefined), in [13], the growth is -75.7% [100 µM] (active) and -83.3% [100 µM] (active).
On the same count and under the same terms, then `Cc1ccc(NC2=N/C(=C/c3ccccc3)C(Cl)=N2)cc1`, with 71.3% [100 µM] (inactive) and 75.4% [100 µM] (inactive).
For `CCN(CC)CCCC(C)Nc1ccnc2cc(Oc3ccccc3)ccc12` (centres undefined), the growth in experiment [1] is 68.6% (inactive); in [2], 63.1% (inactive) and 77.7% (inactive); in experiment [3], 82.7% (inactive) and 90.8% (inactive); in [4], 75.2% (inactive) and 92.9% (inactive); in experiment [5] it was 91.2% (inactive) and 97.2% (inactive); in [6], -53.5% (active) and 63.2% (inactive). Further, the growth was 83.4% (inactive) and 85.8% (inactive) in [7]; 69% (inactive) in [8]; 102% (inactive) and 96.9% (inactive) in experiment [9]; 28.8% (inactive) and 83.9% (inactive) in [10]; 62.9% (inactive) and 86% (inactive) in [17]; 2.5% (active) and 24.4% (inactive) in experiment [11]. Further, the growth in [12] is 55.8% (inactive) and 79.4% (inactive); in experiment [13] it was 55.3% (inactive) and 82.7% (inactive); in experiment [15], 90.9% (inactive) and 77.7% (inactive); in [16], 78.5% (inactive) and 87.2% (inactive).
Take `Cc1c(Cl)cccc1NCN1C(=O)c2ccccc2C1=O`: the growth in experiment [1] is 105% (inactive); in [2], 99.8% (inactive); in experiment [3], 107% (inactive); in [4], 108% (inactive); in [5], 106% (inactive); in experiment [6], 116% (inactive). Also, the growth in [7] was 114% (inactive); in experiment [8], 118% (inactive); in [9] it was 110% (inactive); in experiment [10] it was 94.4% (inactive); in experiment [17], 106% (inactive); in [11], 104% (inactive). For the same compound, the growth was 110% (inactive) in experiment [12], 97.6% (inactive) in [13], 111% (inactive) in [15] and 103% (inactive) in experiment [16].
For the compound `Oc1ccccc1/C=N\NC(=S)N/N=C/c1ccccc1O`, the growth in experiment [2] was 35.6% (inactive) and 23.4% (inactive); in [3], 59.2% (inactive) and 59.6% (inactive); in experiment [4], 25.7% (inactive); in [5] it was 46.5% (inactive) and 58.9% (inactive); in experiment [6], 20.9% (inactive) and 34.5% (inactive); in experiment [7] it was 14.1% (inactive) and 23% (inactive). Besides, the growth was 98.4% (inactive) and 73.4% (inactive) in experiment [8]; 13.5% (inactive) and 19.6% (inactive) in [9]; 48.4% (inactive) and 51.6% (inactive) in [10]; 47.3% (inactive) and 49.8% (inactive) in experiment [17]; 47.5% (inactive) and 50.7% (inactive) in experiment [12]; 25.6% (inactive) and 26.8% (inactive) in experiment [13]. Moreover, the growth was 28% (inactive) and 22.9% (inactive) in experiment [14]; 33.8% (inactive) and 49.7% (inactive) in [15]; 39% (inactive) and 28.2% (inactive) in experiment [16].
